# Data: PubChem BioAssay (Tox21)
# Unmarked numbers belong to inactive results. Results filed as inconclusive are left out. Where a call stands in place of a potency, no number is given. The source made the active and inactive calls. Unless noted, the call rests on the fitted dose curve; in most records, active means well fitted curve in the direction sought with a large enough effect in the repeat runs; inconclusive means weak or mixed curves; inactive means no such curve, though single readings can be large; an effect the other way counts as inactive or inconclusive.
# Tests used:
# [1] = qHTS assay to identify small molecule antagonists of the estrogen related receptor (ERR) signaling pathway from Tox21 library - cell viability counter screen (AID 1224834); further: nearly all actives have a fitted effect of over 30% in size
# Method in brief: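 CellTiter-Fluor fluorescence, read after 30 min at 37 C, measures viability of ERR cells. Cells plated at 2,000/well and incubated 6 h before pin-tool compound addition, then exposed 17.5 hours at 37 C.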
# [2] = molecular target: Luciferin 4-monooxygenase (Photinus pyralis) (UniProt P08659); experiment: qHTS assay to identify small molecule inhibitors of firefly luciferase (AID 1224835); further: nearly all actives have a fitted effect of over 25% in size
# Chain of Luciferin 4-monooxygenase (Photinus pyralis) (P08659 whole entry, looked up): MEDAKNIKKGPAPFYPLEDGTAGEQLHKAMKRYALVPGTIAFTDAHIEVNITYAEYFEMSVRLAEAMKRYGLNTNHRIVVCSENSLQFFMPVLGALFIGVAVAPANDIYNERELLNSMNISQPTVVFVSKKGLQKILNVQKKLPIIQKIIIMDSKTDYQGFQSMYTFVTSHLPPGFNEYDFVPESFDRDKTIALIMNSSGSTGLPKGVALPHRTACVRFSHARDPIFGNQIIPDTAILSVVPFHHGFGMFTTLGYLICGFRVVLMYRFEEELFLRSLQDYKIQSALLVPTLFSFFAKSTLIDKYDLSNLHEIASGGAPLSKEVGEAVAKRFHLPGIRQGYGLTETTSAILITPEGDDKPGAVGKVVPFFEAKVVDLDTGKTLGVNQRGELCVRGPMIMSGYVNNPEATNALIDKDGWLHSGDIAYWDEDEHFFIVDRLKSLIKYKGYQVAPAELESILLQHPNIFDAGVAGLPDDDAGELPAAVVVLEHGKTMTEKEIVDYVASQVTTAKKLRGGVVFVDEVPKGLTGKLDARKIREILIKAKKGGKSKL
# Method in brief: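 Inhibition of purified Photinus luciferase is measured by luminescence. Substrate levels (D-luciferin, ATP) sit at their KM values. Each compound is tested in a concentration series.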
# [3] = qHTS assay to identify small molecule agonists of the constitutive androstane receptor (CAR) signaling pathway - cell viability counter screen (AID 1224836); further: nearly all actives have a fitted effect of over 45% in size
# Method in brief: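 Viability read-out: CellTiter-Fluor fluorescence after 23 h compound exposure at 37 C/5% CO2 in double-stable HepG2-CYP2B6-hCAR cells, with PK11195 present at 0.75 uM final; compounds tested in 15-point titration.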
# [4] = qHTS assay to identify small molecule antagonists of the constitutive androstane receptor (CAR) signaling pathway - cell viability counter screen (AID 1224837); further: nearly all actives have a fitted effect of over 45% in size
# Method in brief: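 Cytotoxicity counter-screen: CellTiter-Fluor fluorescence after 23 h compound exposure (15-point qHTS) in double-stable HepG2-CYP2B6-hCAR cells, with 50 nM CITCO added.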
# [5] = molecular target: Nuclear receptor subfamily 1 group I member 3 (Homo sapiens) (UniProt Q14994); experiment: qHTS assay to identify small molecule antagonists of the constitutive androstane receptor (CAR) signaling pathway (AID 1224838);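 further: HepG2 cells stably expressing hCAR with CYP2B6 luciferase reporter stimulated by CITCO; nearly all actives have a fitted effect of over 40% in size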
# Chain of Nuclear receptor subfamily 1 group I member 3 (Homo sapiens) (Q14994 whole entry, looked up): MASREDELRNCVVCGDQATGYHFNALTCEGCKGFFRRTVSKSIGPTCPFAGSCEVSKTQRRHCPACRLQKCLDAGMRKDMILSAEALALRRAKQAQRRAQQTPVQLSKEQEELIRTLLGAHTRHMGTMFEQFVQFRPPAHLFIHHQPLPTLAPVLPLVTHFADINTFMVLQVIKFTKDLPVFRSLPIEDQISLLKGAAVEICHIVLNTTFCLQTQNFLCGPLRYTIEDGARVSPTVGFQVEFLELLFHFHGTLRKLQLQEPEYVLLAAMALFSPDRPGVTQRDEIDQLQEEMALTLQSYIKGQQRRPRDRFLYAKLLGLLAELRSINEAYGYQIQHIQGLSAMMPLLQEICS
# Method in brief: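 Antagonism measured as luciferase signal (ONE-Glo, 30 min, room temperature) in CAR-stimulated cells: HepG2-CYP2B6-hCAR double-stable line exposed 24 hr at 37 C to compound in a 15-point series plus 50 nM CITCO.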
# [6] = molecular target: Nuclear receptor subfamily 1 group I member 3 (Homo sapiens) (UniProt Q14994); experiment: qHTS assay to identify small molecule agonists of the constitutive androstane receptor (CAR) signaling pathway (AID 1224839);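 further: HepG2 cells stably carrying human CAR and a CYP2B6 luciferase reporter; nearly all actives have a fitted effect of over 15% in size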
# Method in brief: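 Luminescence read-out (ONE-Glo, 30 min, room temperature) from double-stable HepG2-CYP2B6-hCAR cells exposed 24 h to 15-point compound series in presence of 0.75 uM PK11195 final.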
# [7] = qHTS assay to identify small molecule antagonists of the estrogen related receptor signaling pathway with the pleiotropic PPARgamma coactivator (PGC) from Tox21 10K library - cell viability counter screen (AID 1224840; active means well fitted cell-killing curve with a large enough effect in the repeat runs, not every such curve was filed as active; further: nearly all actives have a fitted effect of over 40% in size)
# Method in brief: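 Counter-screen for cytotoxicity: after 17.5 h compound exposure at 37 C, CellTiter-Fluor reagent added to PGC/ERR cells for 30 min and fluorescence read. Cells were seeded at 2,000 per well 6 h before dosing.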
# [8] = molecular target: Thyrotropin receptor (Homo sapiens) (UniProt P16473); experiment: qHTS assay to identify small molecule agonists of the thyroid stimulating hormone receptor (TSHR) signaling pathway (AID 1224843; calls by dose curve; further: nearly all actives have a fitted effect of over 45% in size)
# Chain of Thyrotropin receptor (Homo sapiens) (P16473 whole entry, looked up): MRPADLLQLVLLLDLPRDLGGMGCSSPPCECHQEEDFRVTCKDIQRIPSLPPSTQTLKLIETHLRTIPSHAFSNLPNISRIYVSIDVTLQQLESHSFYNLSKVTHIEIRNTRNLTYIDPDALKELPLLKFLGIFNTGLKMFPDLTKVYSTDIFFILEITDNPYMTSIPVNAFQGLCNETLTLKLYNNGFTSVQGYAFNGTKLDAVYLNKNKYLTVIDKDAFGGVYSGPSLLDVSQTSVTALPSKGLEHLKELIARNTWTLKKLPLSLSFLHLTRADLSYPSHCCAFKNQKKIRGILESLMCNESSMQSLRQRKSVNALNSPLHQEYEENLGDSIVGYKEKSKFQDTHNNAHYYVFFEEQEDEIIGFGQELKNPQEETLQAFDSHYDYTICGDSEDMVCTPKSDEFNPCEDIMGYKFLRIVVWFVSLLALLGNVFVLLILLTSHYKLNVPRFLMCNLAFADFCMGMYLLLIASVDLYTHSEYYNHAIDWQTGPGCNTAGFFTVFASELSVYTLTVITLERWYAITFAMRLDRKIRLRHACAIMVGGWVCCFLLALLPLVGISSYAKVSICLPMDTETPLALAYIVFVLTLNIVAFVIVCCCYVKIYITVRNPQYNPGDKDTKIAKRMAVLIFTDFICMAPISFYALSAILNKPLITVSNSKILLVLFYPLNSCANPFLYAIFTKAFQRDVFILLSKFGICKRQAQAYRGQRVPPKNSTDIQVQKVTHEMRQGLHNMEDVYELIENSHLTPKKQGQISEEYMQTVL
# Method in brief: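 Agonist activity read as cAMP rise via d2/cryptate HTRF competition, 1 h room-temperature detection, in HEK293 cells expressing TSHR. Fifteen-point titrations, each run in triplicate, with a 30 min room-temperature incubation beforehand.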
# [9] = qHTS assay to identify small molecule agonists of the hypoxia (HIF-1) signaling pathway - cell viability counter screen (AID 1224844; calls by dose curve; further: nearly all actives have a fitted effect of over 50% in size)
# Method in brief: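 Cytotoxicity measured by CellTiter-Glo ATP luminescence in the wells also read for beta-lactamase signal. Cells were HRE-bla ME-180 (2,000/well, 0.5% dialyzed FBS), exposed to compounds for 17 h at 37C.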
# [10] = qHTS assay to identify small molecule agonists of H2AX (AID 1224845; active means well fitted activation curve with a large enough effect in the signal ratio in the repeat runs, not every such curve was filed as active; the % refers to the signal ratio)
# Method in brief: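 Phospho-H2AX Ser139 measured by HTRF (ex 320 nm; em 665 and 620 nm) after 24 hr antibody incubation. Compounds, 15 concentrations, 0.76% DMSO, were applied to CHO-K1 cells for 3hr at 37C before lysis.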
# [11] = qHTS assay to identify small molecule agonists of the hypoxia (HIF-1) signaling pathway (AID 1224846; active means well fitted activation curve with a large enough effect in the signal ratio in the repeat runs, not every such curve was filed as active; the % refers to the signal ratio)
# Method in brief: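 Compounds added to ME-180 cells carrying hypoxia-response-element beta-lactamase reporter (0.5% dialyzed FBS, 5 h preplating), 17 h at 37C; agonist activity detected by CCF4-AM B/G FRET read-out.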
# [12] = qHTS assay to identify small molecule agonists of H2AX - cell viability counter screen (AID 1224847; calls by dose curve;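 further: wild-type CHO-K1 cells; top concentration of the series differs between compounds; nearly all actives have a fitted effect of over 30% in size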)
# Method in brief: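 CHO-K1 wt, 1000 cells/well, o/n 37C; cpds 15 conc, 3 h 37C, 0.76% DMSO; CellTiter-Glo, 30 min RT, luminescence.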
# [13] = qHTS RealTime-Glo MT Cell Viability Assay in HepG2 cells - 24 hour (AID 1224867); further: nearly all actives have a fitted effect of over 50% in size
# Method in brief: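 Cells + NanoLuc/prosubstrate dispensed (600 cells/well) → 5 h at 37 C/5% CO2 → compounds in DMSO transferred → 40 h incubation at 37 C, luminescence read at 0, 8, 16, 24, 32, 40 h.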
# [14] = qHTS RealTime-Glo MT Cell Viability Assay in HEK293 cells - 32 hour (AID 1224868); further: nearly all actives have a fitted effect of over 50% in size; further: potency means the concentration at half of the fitted maximal effect
# Method in brief: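 Tox21 10K qHTS, HEK293, 600 cells/well, RealTime-Glo reagent co-dispensed with cells; 5 h preincubation, compound by pintool, 37 C, luminescence at 0–40 h.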
# [15] = A CellTox Green Cytotoxicity Assay to monitor cytotoxicity in HEK293 cells - 0 hour (AID 1224869); further: nearly all actives have a fitted effect of over 50% in size
# Method in brief: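 Fluorescence from a DNA-binding dye excluded by viable cells was measured repeatedly in the same HEK293 wells (600 cells/well) during continuous compound exposure at 37 C. Each assay gives one read point: 0, 8, 16, 24, 32 or 40 h.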
# [16] = qHTS assay to identify small molecule agonists of the estrogen related receptor signaling pathway with the pleiotropic PPARgamma coactivator (PGC) (AID 1224823)
# Method in brief: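 Luminescence from One-Glo reagent (30 min, room temperature) was read after 18 h compound treatment at 37 C of PGC/ERR cells plated 6 h beforehand; compounds delivered in DMSO by pin tool.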
# [17] = qHTS assay to identify small molecule agonists of the estrogen related receptor signaling pathway with the pleiotropic PPARgamma coactivator (PGC) from Tox21 10K library (AID 1224842); further: nearly all actives have a fitted effect of over 15% in size
# Method in brief: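 Luminescence from One-Glo (30 min, room temperature) measured after PGC/ERR cells had 18 h at 37 C with pinned compound (23 nL in DMSO). Cells had been seeded at 2,000 per well and pre-incubated 6 h.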
# [18] = qHTS assay to identify small molecule antagonists of the estrogen related receptor (ERR) signaling pathway from Tox21 library (AID 1224848)
# Method in brief: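 Luciferase luminescence (ONE-Glo, 30 min room temperature) was the read-out. Cells of the NTP-supplied ERR line, 2,000 per well, were given 6 h at 37 C before compound addition in DMSO and 18 h exposure at 37 C.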
# [19] = qHTS assay to identify small molecule agonists of the estrogen related receptor (ERR) signaling pathway from Tox21 library (AID 1224849; calls by dose curve; further: nearly all actives have a fitted effect of over 15% in size); conditions: ERR reporter cell line, ONE-Glo luciferase, 18 h; at 92.4 µM (top of the series) unless noted
# Method in brief: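 Luminescent agonist read-out (One-Glo, 30-minute room-temperature incubation) following 18-hour compound treatment at 37 C of the ERR cell line, which had been plated 6 hours before dosing.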
SMILES,Potency [1],Potency [2],Potency [3],Potency [4],Potency [5],Potency [6],Potency [7],Potency [8],Potency [9],Potency [10],outcome [11],Potency [12],outcome [13],Potency [14],Potency [15],outcome [16],Potency [17],Potency [18],"activity change, positive = activation [19]"
CCCCCCCCCCCCCCCCC(=O)O,inactive,inactive,inactive,inactive,inactive,inactive,inactive,inactive,inactive,inactive,inactive,inactive,inactive,inactive,inactive,,,,
Cc1nc2sccn2c(=O)c1CCN1CCC(=C(c2ccc(F)cc2)c2ccc(F)cc2)CC1,inactive,inactive,inactive,,,inactive,inactive,,,inactive,,,inactive,3.38 µM (active),inactive,inactive,inactive,26.6 µM (active),-44.9% [at 42.5 µM]
CCCCCCCCNC,inactive,inactive,inactive,inactive,inactive,inactive,inactive,inactive,inactive,inactive,,,inactive,inactive,inactive,,,,
O=C(O)COCC(=O)O,inactive,inactive,inactive,inactive,inactive,inactive,inactive,inactive,inactive,inactive,inactive,inactive,inactive,inactive,inactive,,,,
